Consider 37 compounds from PubChem BioAssay AID1347047 (National Center for Advancing Translational Sciences (NCATS), 2019).

In all, about 1,400 compounds went through this assay and about 10 (0.7%) were called active. Not shown: some 2% with an inconclusive outcome. For the sample, actives were picked, then their nearest neighbours and some compounds at random. Values without a mark were called inactive. Calls follow the shape of the dose curve; as a rule, active = well fitted inhibition curve with a large enough effect; inconclusive = small, poorly fitted or top-dose-only effect; inactive = flat fitted curve, though single readings scatter.
Potency is read from the fitted curve at half-maximal effect.

Sequence of Luciferin 4-monooxygenase (Photinus pyralis) (P08659 whole entry, looked up): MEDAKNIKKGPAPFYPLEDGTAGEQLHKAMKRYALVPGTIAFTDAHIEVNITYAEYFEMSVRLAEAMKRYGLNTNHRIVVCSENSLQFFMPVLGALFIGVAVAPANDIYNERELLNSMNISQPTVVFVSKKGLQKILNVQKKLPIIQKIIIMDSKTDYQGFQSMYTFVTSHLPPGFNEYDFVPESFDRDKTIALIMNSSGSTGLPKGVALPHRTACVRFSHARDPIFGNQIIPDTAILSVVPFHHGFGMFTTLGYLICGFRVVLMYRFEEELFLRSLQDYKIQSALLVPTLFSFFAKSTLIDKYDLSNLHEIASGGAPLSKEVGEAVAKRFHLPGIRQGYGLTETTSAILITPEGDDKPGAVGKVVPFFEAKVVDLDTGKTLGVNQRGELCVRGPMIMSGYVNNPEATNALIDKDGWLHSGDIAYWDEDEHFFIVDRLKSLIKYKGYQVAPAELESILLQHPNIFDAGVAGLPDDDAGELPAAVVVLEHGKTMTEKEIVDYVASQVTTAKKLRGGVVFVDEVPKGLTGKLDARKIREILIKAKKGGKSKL

The assay concerns the target Luciferin 4-monooxygenase (Photinus pyralis) (UniProt P08659). The assay can be described thus: Natriuretic polypeptide receptor (hNpr1) antagonism - Confirmation firefly luciferase (FLuc) inhibition counterscreen. As to activity change, negative = inhibition: 0% is about no effect. Particulars: purified FLuc enzyme, luminescence, Km substrate; series mostly up to 57.6 µM; activity change, negative = inhibition: at the top concentration. From the text: Firefly (Photinus pyralis) luciferase (FLuc) is one of the more frequently used transcriptional reporter genes, and it has also been developed as a cellular sensor for cyclic nucleotides. (Fan F & Wood KV, 2007; Fan F et al., 2008) However, a significant number of compounds that populate chemical libraries have been identified as FLuc ligands which can be mistaken for modulators of the intended targeted pathways, receptors or enzymes. (Auld, DS et al. 2008; Thorne, N et al. 2012) Therefore, the FLuc enzyme assay conducted at sensitive Km level substrate conditions is used to counter-screen for potential FLuc ligands. Auld DS, Thorne N, Nguyen DT & Inglese J A specific mechanism for nonspecific activation in reporter-gene assays. ACS Chem Biol. 2008, 3: 463-470. DOI: 10.1021/cb8000793 Fan F, Binkowski BF, Butler BL, Stecha PF, Lewis MK, Wood KV. Novel genetically encoded biosensors using firefly luciferase. ACS Chem Biol. 2008, 3: 346-351. DOI: 10.1021/cb8000414 Fan F and Wood KV. Bioluminescent assays for high-throughput screening. Assay Drug Dev Technol. 2007, 5: 127-136. […] Chemistry & Biology, 2012, 19: 1060-1072. DOI.org/10.1016/j.chembiol.2012.07.015
PROTOCOL TABLE (as described by Inglese J, Shamu CE and Guy RK. 2007) SEQUENCE No. (e.g., 1, 2, 3, etc.); PARAMETER (e.g., Cells, Incubation, Reagent, etc.); VALUE and DESCRIPTION. FLUC KM ENZYME COUNTERSCREEN (Thorne, N.T. et al. 2012) 1. Reagent. Add 3 uL of D-luciferin substrate buffer per well into Greiner 1536-well white/solid bottom high base, medium bind plates. 2. Compounds. Library compounds and PTC124 control added at 23nL per well, transferred by Pin Tool. 3. Incubation. Incubate plates at room temperature for […], protect from light. 4. Reagent. Add 1uL of P. pyralis luciferase (FLuc) per well of Greiner 1536-well plates. 5. Incubation. Incubate plates at room temperature for 10 min., protect from light. 6. Detector. FLuc luminescence measured using CCD-based camera (Viewlux). NOTES (numbers refer to Sequence numbers above) 1. Substrate buffer: 10 uM D-luciferin final concentration in 50 mM Tris-Acetate, pH 7.6, 10 mM Mg-Acetate, 10 uM ATP, 0.01% Tween-20, and 0.05% BSA buffer added at 3uL/well to 13 x Greiner 1536-well white/solid bottom high base, medium bind plates. 2. PTC124 stock solution prepared (10 mM in DMSO; Auld D.S. et al. 2010). Working dilution for dispense = 10 mM stock dilution (57.5 uM final concentration; 16-pt 1:3 titration in duplicate = final concentration range of 57.5 uM - 4 pM). 23nL of library compounds, PTC124 control or DMSO vehicle control transferred to the 13 substrate-containing Greiner white/solid bottom high base, medium bind plates in 11 interplate 1:3 titrations (see Yasgar, A. et al. 2008) with Pintool. 3. Substrate incubated for 30-50 min. at ambient temperature protected from light with metal lid. 4. Enzyme solution: 10 nM P. pyralis luciferase (FLuc) final concentration in 50 mM Tris-Acetate, pH 7.6 added at 1uL to 13 x Greiner 1536-well white/solid bottom high base, medium bind plates. 5. Substrate and enzyme incubated with test library compounds and controls for 10 min. at ambient temperature protected from light with metal lid. 6. Read final Luminescence on the ViewLux. [Exposure = 30 s.; Gain = High; Speed = Slow; and Binning = 2X.] REFERENCES: Auld DS, Lovell S, Thorne N, Lea WA, Maloney DJ, Shen M, Rai G, Battaile KP, Thomas CJ, Simeonov A, Hanzlik RP and Inglese J. Molecular basis for the high-affinity binding and stabilization of firefly luciferase by PTC124. […] Chemistry & Biology, 2012, 19: 1060-1072. doi.org/10.1016/j.chembiol.2012.07.015 Yasgar A, Shinn P, Jadhav A, Auld DS, Michael S, Zheng W, Austin CP, Inglese J and Simeonov A, Compound Management for Quantitative High-Throughput Screening. J. Assoc. Lab. Auto., 2008, 13: 79-89. doi: 10.1016/j.jala.2007.12.004
On the technique in general: The purpose of a counterscreen is to sort out artefacts and off-target activity.
Consider `CC1(CCCCc2ccccc2)COc2ccc(C(=O)N3CC[S+](=O)([O-])CC3)cc2N1` (configuration not stated), for which the “activity change, negative = inhibition” value was 0.713%.
Same read-out and setting: with `Cc1cccc(-c2cccc(CN)c2)c1` the figure was 2.71% [at 86.2 µM]; with `COc1ccc(-c2noc(CC3CCN(C(=O)Cc4ccc(C)cc4)CC3)n2)cc1`, -1.24%.
`COc1ccc(-c2noc(CC3CCN(C(=O)CC4CCCCC4)CC3)n2)cc1`: the “activity change, negative = inhibition” value was -0.775%.
For `CN(Cc1csc(-c2ccccc2)n1)c1cc(C2CC(O)C2)nc(N)n1` (configuration not stated), the “activity change, negative = inhibition” value is -2.31%.
As for `O=c1[nH]c(C2CCCN(Cc3ccccn3)C2)nn1-c1ccc(Cl)cc1` (configuration not stated), the “activity change, negative = inhibition” value is 5.04%.
Take `C1CCC(COCCc2noc(C3CNC3)n2)C1`: the “activity change, negative = inhibition” value was -2.28%.
On the same count and under the same terms, with `COC(=O)c1cccc(NC(=O)CCNc2c(C)nc3cnccn23)c1` the figure was -21.9%; with `Cc1cc(CNC(=O)c2ccc(-c3ccccc3Cl)o2)n(C)n1`, -6.14%; with `Cc1ccc2nc(C3CCCN(Cc4ccc(C#N)cc4)C3)[nH]c(=O)c2c1` (configuration not stated), -0.515%.
Same read-out and setting: with `O=C(c1ccccn1)N1CC(Oc2ccc(-c3noc(C4CC4)n3)cc2)C1` the figure was -4.39%.
The same measure, in the same setting: with `COc1ccc(-c2noc(CC3CCN(C(=O)Cc4ccc(OC)c(OC)c4)CC3)n2)cc1` the figure was 0.775%; with `CC1=NS(=O)(=O)N(C)C=C1C(=O)OCc1nc(-c2ccc(C)cc2)no1`, -14.4%.
As for `COc1cccc(C2Cn3nnc(-c4nc(-c5ccccc5)no4)c3CO2)c1` (configuration not stated), the “activity change, negative = inhibition” value was -7.75%.
Consider `CC(=O)N1CCC(NC[C@H]2O[C@H](Cc3cc(-c4cccc(O)c4)on3)CC[C@@H]2O)CC1`, for which the “activity change, negative = inhibition” value was -16.5% [at 86.2 µM].
Regarding `O=C(c1ccccc1)N1CCNc2cnc(Nc3cccc(C(F)(F)F)c3)nc2C1`, the “activity change, negative = inhibition” value was -2.64% [at 86.2 µM].
Take `CC(C)c1nncn1C1CCN(S(=O)(=O)c2cccc(Br)c2)CC1`: the “activity change, negative = inhibition” value was -1.18%.
Still for that read-out and setting: with `CCc1ccc(C(=O)N2CCN(c3cc(-c4ccc(F)cc4)[nH]n3)CC2)cc1` the figure was 13.4%.
Still for that read-out and setting: with `Cc1ccc(C)c(C(=O)N2CCC3(CC2)N=C(c2ccc(Cl)cc2)NO3)c1` the figure was -2.55%.
The same measure, in the same setting: with `COc1ccc(-c2noc(CC3CCN(C(=O)Cc4ccccc4)CC3)n2)cc1` the figure was -0.401%.
Turning to `N#Cc1cccc(CN2CCC(C3=NC(O)c4cc(F)ccc4N3)CC2)c1` (configuration not stated), the “activity change, negative = inhibition” value is -0.458%.
On to `O=C(c1ccccc1)N1CCC(C(=O)N2CCC(Cc3nc(-c4ccc(F)cc4)no3)CC2)CC1`, for which the “activity change, negative = inhibition” value was -0.881%.
On the same count and under the same terms, with `COc1ccc(CN2C(=O)CO[C@H]3CN(Cc4ccc5c(c4)OCO5)C[C@H]32)cc1` the figure was -0.695% [at 86.2 µM]; with `COc1ccc(S(=O)(=O)N2CCc3c(C(=O)NCCc4ccccn4)cccc32)cc1`, 0.595%.
The same measure, in the same setting: with `COc1ccc(C(CC(=O)N(C)Cc2cc(C3CC3)n[nH]2)c2ccccc2)cc1` (configuration not stated) the figure was 5.77%.
Still for that read-out and setting: with `CC1(C(=O)NCc2ccc3c(c2)OCO3)CCc2cnc(NCc3ccccc3)nc21` (configuration not stated) the figure was -0.097% [at 86.2 µM]; with `COc1ccc(CC(=O)N2CCC(Cc3nc(-c4ccccc4)no3)CC2)cc1OC`, 4.11%.
On to `O=C1c2cnc(-c3ccc(Cl)cc3)nc2OCCN1Cc1ccccc1`, for which the Potency was 2500 nM (active).
With `CN1CCN(C(=O)C(C)(C)Oc2nn(Cc3cccc(Cl)c3)c3ccccc23)CC1`, the “activity change, negative = inhibition” value is 0.269% [at 86.2 µM].
`Cc1ccc2c(c1)nc1n2[C@@H](CNS(=O)(=O)c2ccccc2)COC1`: the “activity change, negative = inhibition” value is -0.128% [at 86.2 µM].
On the same count and under the same terms, with `O=C1NCN(Cc2ccc(Cl)cc2)C12CCN(Cc1ccccc1)CC2` the figure was -0.162% [at 86.2 µM]; with `Cc1noc(C)c1-c1cnc2[nH]cc(CC(=O)N3CCOCC3)c2c1`, 1.18% [at 86.2 µM].
On to `COc1cccc(-c2noc(CC3CCN(C(=O)c4ccc(F)cc4)CC3)n2)c1`, for which the “activity change, negative = inhibition” value was -3.83%.
On the same count and under the same terms, with `COc1cccc(C2C(C(=O)Nc3ccccc3)=C(C)N=C3SC=C(CC(=O)NCC(C)C)N32)c1` (configuration not stated) the figure was -12.5%.
Still for that read-out and setting: with `CN(C)CCNC(=O)C(C)(C)Oc1nn(Cc2cccc(Cl)c2)c2ccccc12` the figure was 2.6% [at 86.2 µM]; with `COC(=O)C1=C(C)N=C2SC=C(CC(=O)NCCC(C)C)N2C1c1ccccc1Cl` (configuration not stated), 0.647%; with `CCN(CCCNC(=O)c1nnn2cc(-c3ccccc3)[nH]c(=O)c12)c1ccccc1`, -2.16%.
